PLCg1 inh = PLC-gamma1 (human) inhibition, primary screen. purified PLC-gamma1, fluorogenic substrate, fluorescence. P19174. hit rate 0.84% among 370,000. inhibition, % at 12.2 µM; in the data active means inhibition above about 9.5%
MsrA inh = bovine MsrA inhibition | purified bovine MsrA, absorbance read-out | inhibition, % at 15.5 µM | hit rate 0.75% among 360,000 | AID 651718; in the data active means inhibition above about 4.5%;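 further: 0% = vehicle wells with enzyme and 100% = reference inhibitor wells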
bovine MsrA act = activators of bovine methionine sulfoxide reductase A | purified bovine MsrA, absorbance read-out | activation, % at 10.6 µM | hit rate 0.3% among 360,000; in the data active means activation above about 7.5%;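 further: 0% = vehicle and 100% = reference activator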
PLC-beta3 inh = blocks human PLC-beta3 enzyme activity; Purified PLC-beta3, fluorogenic substrate, fluorescence; inhibition, % at 12.2 µM; hit rate 0.18% among 370,000; AID 720704; in the data active means inhibition above about 11%;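 further: 0% = median of compound wells on plate and 100% = full blocker control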
Target sequence (Q01970 whole entry, looked up): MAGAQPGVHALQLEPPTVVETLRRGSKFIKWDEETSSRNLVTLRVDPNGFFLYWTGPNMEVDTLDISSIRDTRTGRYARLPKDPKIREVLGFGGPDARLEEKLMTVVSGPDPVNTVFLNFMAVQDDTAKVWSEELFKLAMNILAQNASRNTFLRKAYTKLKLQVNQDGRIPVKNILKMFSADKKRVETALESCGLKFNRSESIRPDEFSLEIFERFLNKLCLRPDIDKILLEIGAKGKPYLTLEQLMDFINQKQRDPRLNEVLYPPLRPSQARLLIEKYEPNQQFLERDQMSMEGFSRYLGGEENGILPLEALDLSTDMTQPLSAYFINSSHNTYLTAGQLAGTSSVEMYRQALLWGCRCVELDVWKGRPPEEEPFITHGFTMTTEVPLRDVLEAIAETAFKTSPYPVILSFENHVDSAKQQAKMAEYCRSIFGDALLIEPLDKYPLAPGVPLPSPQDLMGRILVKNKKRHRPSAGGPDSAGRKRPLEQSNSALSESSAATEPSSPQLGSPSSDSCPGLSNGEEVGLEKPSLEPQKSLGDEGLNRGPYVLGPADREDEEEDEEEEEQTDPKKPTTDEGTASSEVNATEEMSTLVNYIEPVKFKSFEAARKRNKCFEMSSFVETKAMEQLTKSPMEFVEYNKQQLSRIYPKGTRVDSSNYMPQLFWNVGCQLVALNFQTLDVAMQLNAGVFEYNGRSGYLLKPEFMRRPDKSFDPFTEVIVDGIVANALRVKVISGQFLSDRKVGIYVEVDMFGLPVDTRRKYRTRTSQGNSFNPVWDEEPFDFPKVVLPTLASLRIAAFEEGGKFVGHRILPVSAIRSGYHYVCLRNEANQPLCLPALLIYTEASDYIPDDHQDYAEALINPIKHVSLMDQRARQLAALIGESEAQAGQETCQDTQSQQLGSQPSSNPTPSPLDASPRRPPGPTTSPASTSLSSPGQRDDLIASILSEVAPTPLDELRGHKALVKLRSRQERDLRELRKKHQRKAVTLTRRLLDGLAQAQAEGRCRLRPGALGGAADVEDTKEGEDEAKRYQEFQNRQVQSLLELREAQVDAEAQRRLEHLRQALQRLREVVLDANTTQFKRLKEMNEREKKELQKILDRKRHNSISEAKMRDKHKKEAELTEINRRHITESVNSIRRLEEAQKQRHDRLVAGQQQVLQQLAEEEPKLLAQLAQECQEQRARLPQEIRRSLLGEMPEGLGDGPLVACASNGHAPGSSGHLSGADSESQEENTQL
MsrA act confirm = bovine methionine sulfoxide reductase A activation confirmed | hit rate 12% among 1,000 | activation, % at 10.6 µM | purified bovine MsrA, absorbance read-out | shares compounds with bovine MsrA act; in the data active means activation above about 4%;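 further: enzyme coupled to thioredoxin and thioredoxin reductase with NADPH; 0% = vehicle wells and 100% = reference activator wells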
The depositor's hits bear a star. Rows were chosen to be rich in hits. Some 1.9% of all compounds tested hit in one or more screens of this group.

What do the screens show for `CCC[C@@H](CNC)NC[C@H](Cc1ccccc1)NCCCCc1ccccc1`?
PLCg1 inh: 3.8; MsrA inh: 0.4; bovine MsrA act: 2.2; PLC-beta3 inh: 0.0

How did CC(Sc1nnc(CN2CCCC2)n1Cc1ccccc1)C(=O)Nc1ccccc1 (stereo unspecified) do in these assays?
PLCg1 inh: 2.5; MsrA inh: 0.5; bovine MsrA act: -0.9; PLC-beta3 inh: -7.3

How did CCOC(=O)c1ccccc1NC(=O)CSc1nnc(COc2ccccc2C)n1C do in these assays?
PLCg1 inh: -4.1; MsrA inh: 1.6; bovine MsrA act: 9.0*; PLC-beta3 inh: -1.2; MsrA act confirm: -1.8

Results for O=C(N=Nc1c(O)[nH]c2c(Cl)cc(Cl)cc12)c1ccccc1O ?
PLCg1 inh: 0.1; MsrA inh: 0.7; PLC-beta3 inh: 2.1

Results for CNC(=S)Nc1sc2c(c1C(=O)OC)CCC2 ?
PLCg1 inh: -0.7; MsrA inh: 1.8; bovine MsrA act: 8.4*; PLC-beta3 inh: -8.5; MsrA act confirm: 2.5

Results for Cc1cccc(N=C2NC(=O)c3cc([N+](=O)[O-])ccc32)c1 ?
PLCg1 inh: 0.6; MsrA inh: -0.9; bovine MsrA act: 7.8*; PLC-beta3 inh: 2.4; MsrA act confirm: 3.5

What do the screens show for `CN(C)c1nc(OCCNC(=O)Nc2ccccc2)nc(N2CCOCC2)n1`?
PLCg1 inh: -0.7; MsrA inh: -0.2; bovine MsrA act: 15.6*; PLC-beta3 inh: 1.6; MsrA act confirm: -0.9

Results for CCCn1c(N)c(N(CCOC)C(=O)c2ccc(N3CCCC3=O)cc2)c(=O)[nH]c1=O ?
PLCg1 inh: -1.3; MsrA inh: -0.9; bovine MsrA act: 7.9*; PLC-beta3 inh: -7.6; MsrA act confirm: 1.1

Results for O=c1[nH]c(=S)[nH]cc1Oc1ccc(Cl)cc1 ?
PLCg1 inh: -3.3; MsrA inh: 0.4; bovine MsrA act: 9.0*; PLC-beta3 inh: 0.5; MsrA act confirm: 4.2*

Results for Cc1ccc(C(=O)NCC(=O)N2CCN(c3ncccn3)CC2)s1 ?
PLCg1 inh: -4.3; MsrA inh: -1.0; bovine MsrA act: 9.2*; PLC-beta3 inh: -1.7; MsrA act confirm: -0.4

How did COc1ccc(NC(=O)COC(=O)Cc2coc3cc(OC)ccc23)c(OC)c1 do in these assays?
PLCg1 inh: -5.5; MsrA inh: -0.1; bovine MsrA act: 8.0*; PLC-beta3 inh: -4.1; MsrA act confirm: -1.0

How did C[C@@H](CSc1ccccc1)CN1CC[C@H](C(C)(C)C)CCC1=O do in these assays?
PLCg1 inh: 0.5; MsrA inh: 1.2; bovine MsrA act: 8.2*; PLC-beta3 inh: 1.8; MsrA act confirm: -0.8

What do the screens show for `COc1ccccc1CNC(=O)CCNC(=O)Cn1cnc2ccccc2c1=O`?
PLCg1 inh: 2.5; MsrA inh: -0.6; bovine MsrA act: 8.8*; PLC-beta3 inh: -1.4; MsrA act confirm: -0.2

What do the screens show for `COc1ccc(S[C@]2(C(=O)NCCc3ccccc3)CC(=O)N[C@@H]2c2ccc(OC)cc2)cc1`?
PLCg1 inh: 5.1; PLC-beta3 inh: 7.5

What do the screens show for `O=C(CSc1ccc(Cl)cc1)NN=C1CCCCCC1`?
PLCg1 inh: -0.1; MsrA inh: 2.0; bovine MsrA act: 9.0*; PLC-beta3 inh: 0.0; MsrA act confirm: -1.5

Results for Nc1ccccc1SC(CC(=O)c1ccccc1)c1ccccc1 (stereo unspecified) ?
bovine MsrA act: 7.9*; MsrA act confirm: -0.4

What do the screens show for `Cc1cc(Br)c2nc(-c3ccc(Cl)cc3)c(Cc3cccc(Cl)c3)n2c1`?
PLCg1 inh: -4.0; MsrA inh: 0.3; PLC-beta3 inh: -9.7

How did C=CCn1c(SCC(=O)Nc2cccnc2Cl)nnc1-c1ccc(Cl)cc1 do in these assays?
PLCg1 inh: 0.5; MsrA inh: 0.9; bovine MsrA act: -4.9; PLC-beta3 inh: 0.2

What do the screens show for `Cc1ccc(/C=C/c2nnc(-c3cccs3)o2)cc1`?
PLCg1 inh: -31.2; MsrA inh: 1.4; bovine MsrA act: -14.4; PLC-beta3 inh: -36.5

Results for COc1cc2ccccc2cc1C(=O)OCC(=O)N1CCOCC1 ?
PLCg1 inh: -258.9; MsrA inh: 0.3; bovine MsrA act: 0.1; PLC-beta3 inh: -310.1

What do the screens show for `CCCCCn1c(=O)c2ccccc2n2c(=S)[nH]nc12`?
PLCg1 inh: -4.9; MsrA inh: 0.4; bovine MsrA act: 9.6*; PLC-beta3 inh: -8.9; MsrA act confirm: -3.2

How did CCOc1ccc(-n2c(SCc3cccc4ccccc34)nnc2-c2ccc(C)cc2)cc1 do in these assays?
PLCg1 inh: -0.8; PLC-beta3 inh: 0.1

How did Cc1cc(Br)cn2c(Cc3ccccc3C(F)(F)F)c(-c3ccc(F)cc3)nc12 do in these assays?
PLCg1 inh: -4.1; MsrA inh: 0.1; PLC-beta3 inh: -4.0

How did NC(=O)[C@@H]1CCCN1C(=O)[C@H]1O[C@@H](n2ccc(N)nc2=O)[C@H](O)[C@@H]1O do in these assays?
PLCg1 inh: -8.0; MsrA inh: 1.1; PLC-beta3 inh: 1.8

What do the screens show for `CC(NCC(=O)Nc1ccccc1C(=O)NC1CC1)c1ccc(S(N)(=O)=O)cc1` (stereo unspecified)?
PLCg1 inh: -5.8; MsrA inh: 1.7; bovine MsrA act: -11.6; PLC-beta3 inh: -3.7

Results for COc1cc(C2C3=C(CCCC3=O)Nc3[nH]n(-c4ccccc4)c(=O)c32)cc(OC)c1OC (stereo unspecified) ?
PLCg1 inh: 2.5; MsrA inh: 1.6; bovine MsrA act: -3.3; PLC-beta3 inh: -1.9

Results for O=S(=O)(Nc1ccccc1Cl)c1ccc(NS(=O)(=O)c2cccs2)cc1 ?
PLCg1 inh: -0.1; MsrA inh: -0.8; bovine MsrA act: 7.7*; PLC-beta3 inh: -9.3; MsrA act confirm: 0.3

How did CCCCNc1ccc2c(c1)OC[C@@H](Cc1ccccc1)NS2(=O)=O do in these assays?
PLCg1 inh: -0.5; MsrA inh: 0.7; PLC-beta3 inh: -1.4

Results for O=C(O)CC/C(=N\Nc1ccccc1[N+](=O)[O-])c1cccs1 ?
bovine MsrA act: -3.0

What do the screens show for `Cc1ccc(S(=O)(=O)N2CCC(C(=O)OCC(=O)N3CCc4ccccc43)CC2)cc1`?
PLCg1 inh: 1.1; MsrA inh: -0.5; bovine MsrA act: 8.4*; PLC-beta3 inh: 0.8; MsrA act confirm: -0.3

Results for CCOC(=O)C1=CCN(S(=O)(=O)c2ccccc2F)C1c1ccc(Br)cc1 (stereo unspecified) ?
PLCg1 inh: -5.1; MsrA inh: -0.8; PLC-beta3 inh: -0.6

How did O=C1C(=O)c2c(ccc3ccccc23)-c2ccccc21 do in these assays?
PLCg1 inh: -32.8; MsrA inh: -0.4; bovine MsrA act: 11.6*; PLC-beta3 inh: -39.8; MsrA act confirm: 8.2*

Results for CC(=O)c1c(C)oc2c1C(=O)c1ccccc1C2=O ?
PLCg1 inh: 3.1; MsrA inh: 0.1; bovine MsrA act: 2.5; PLC-beta3 inh: 2.4

Source: PubChem BioAssay (The Scripps Research Institute Molecular Screening Center)
